ANO1 block: TMEM16A chloride channel inhibitors, primary screen, cell-based, HTS; Anoctamin-1 (Mus musculus), Q8BHY3; normalized B-score (activity score, 25-100; higher = stronger inhibition) at 10 µM; actives 1.2% (n = 310,000); HEK293 TMEM16A/YFP iodide influx fluorescence, ionomycin; AID 588511, 2011;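 active = ratio plate-corrected score three or more library SD toward inhibition, starting fluorescence score within five deviations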;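 also: score derived from kinetic fluorescence span divided by baseline fluorescence per well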
IDE cell inh: human IDE inhibitors in live cells, primary screen, fluorescence polarization, HEK cells, FAbetaB substrate; Insulin-degrading enzyme (Homo sapiens), P14735; AID 434962, 2010; inhibition, % at 5.59 µM; FAbetaB cleavage; actives 0.41% (n = 320,000);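 active = percent inhibition above the average of all tested compounds plus 3 SD, set per screening campaign, cut at about 16% in these data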;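 also: IDE supplied by intact live HEK cells; FP after avidin binding of uncleaved biotin substrate so inhibition keeps polarization high; 0% = DMSO wells and 100% = 60 µM reference IDE inhibitor Ii1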
TMEM16A act: TMEM16A chloride channel activators or potentiators, primary screen, cell-based, HTS. B-score at 10 µM. Anoctamin-1 (Mus musculus), Q8BHY3. actives 0.3% (n = 340,000). HEK293 TMEM16A/YFP-H148Q/I152L, iodide quench fluorescence; stronger effect = lower value;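 active = fluorescence-ratio B-score plate-corrected deviation score at least 3 library SD below zero, with starting fluorescence score within 5 deviations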;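 also: channel opened by trigger with iodide after compound preincubation; score built on the fluorescence ratio of max minus min over baseline; more negative score means more quench and so TMEM16A activation or potentiation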
IDE cell activ: human IDE activators in live cells, primary screen, fluorescence polarization, HEK cells, FAbeta-B substrate. FAbeta-B cleavage; 0% vehicle, 100% cell-free pure enzyme wells. activation, % at 5.96 µM. actives 0.073% (n = 340,000). AID 493087, 2011;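 active = activation above the mean of all tested compounds plus 3 SD, set per screening campaign, cut at about 17% in these data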
CHT allo act: CHT positive allosteric modulators, primary screen, cell-based, membrane potential dye, choline EC20 | B-score at 10 µM | actives 0.49% (n = 310,000) | CHT-expressing cells; stronger effect = higher value; LV-AA mutant CHT in HEK293 cells | AID 488977, 2010;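 active = initial fluorescence not abnormally high and integrated response B-score, plate-corrected, over 3 SD above library mean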
CHT block: inhibitors of human choline transporter CHT. actives 0.86% (n = 310,000). AID 488975, 2010. High affinity choline transporter 1 (Homo sapiens), Q9GZV3. B-score at 10 µM. CHT-expressing cells, membrane potential dye, choline response; stronger effect = lower value;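 active = B-score over 3 SD under the library average, and starting fluorescence ratio not unusually high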;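 also: choline stimulus applied at its EC90 after an EC20 pre-addition; B-score computed on integrated fluorescence ratio after choline addition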
CHT activ conf: CHT activators, confirmation, cell-based, membrane potential dye, duplicate; actives 91% (n = 2,500); CHT-expressing cells, membrane potential dye fluorescence (FDSS); % of choline EC20–EC90 response window; HEK293 expressing CHT LV-AA mutant; choline added at its EC20; AID 504833, 2011; activation, % at 10 µM; shares compounds with CHT allo act;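 active = primary screen active, with duplicate mean activation above negative control mean plus 3 SD, cut at about 11% in these data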
HEK293 MP dye: membrane potential response in parental HEK293 cells, counter-screen for CHT activator project, cell-based, membrane potential dye | actives 62% (n = 2,500) | membrane potential dye fluorescence (FDSS); measured after EC20 choline addition | shares compounds with CHT allo act | ratio readout change at 10 µM, hits read low;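 active = duplicate-averaged ratio beyond 3 SD from buffer wells, up or down, though filed actives are nearly all decreases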
* hit, by the source's call; i = inactive; / = not tested or not shown; ! = not active in a repeat. Rows were chosen to be rich in hits. Some 2.7% of all compounds tested hit in one or more screens of this group.

SMILES | ANO1 block | IDE cell inh | TMEM16A act | IDE cell activ | CHT allo act | CHT block | CHT activ conf | HEK293 MP dye
CC(C)(C)OC(=O)N1Cc2ccccc2C[C@H]1C(=O)NC1CCCC1 | i | / | i | 2 | i | i | 2 | i
Cc1cccc(-c2nn(-c3ccccc3)cc2C(=O)N2CCN(C3CCS(=O)(=O)C3)CC2)c1 (centres undefined) | / | 1 | i | 1 | / | / | / | /
O=C(Nc1ccc(C(=O)N2CCN(c3ccc(F)cc3)CC2)cc1)C1=CSCCO1 | i | -4 | i | 4 | i | i | / | /
COc1cccc(NC(=O)CN(C)C(=O)CCN2C(=O)C3CC=CCC3C2=O)c1 (centres undefined) | / | / | i | 6 | / | / | / | /
O=C(O)c1cc(S(=O)(=O)N2CC=C(c3ccccc3)CC2)ccc1O | / | 1 | i | 1 | / | / | / | /
CCn1ncc(Cl)c1C(=O)NC(=S)Nc1ccccc1Br | i | 9 | i | -1 | i | i | / | /
O=C(NCCCn1ccnc1)c1cc(Cl)cc(Cl)c1 | i | 2 | i | 1 | i | i | / | /
Cn1c(C(=O)NCCCN2CCc3ccccc3C2)cc2c(=O)n(C)c3ccccc3c21 | i | 5 | i | 1 | i | i | 25* | -27*
CCCCCCCC1c2c(c(C)c(C)oc2=O)Oc2c(C)c(C)oc(=O)c21 | / | -2 | i | -1 | / | / | / | /
CCCCNC(=S)N(C)/N=C/c1c(F)c(F)c(F)c(F)c1F | i | -2 | i | 10 | 6.5* | i | 17* | i
Cc1ccc(S(=O)(=O)Nc2ccc(C(=O)NCCCN3CCOCC3)cc2)cc1[N+](=O)[O-] | i | 1 | i | 5 | i | i | 16* | i
CCn1cc(C(=O)O)c(=O)c2cc(F)c(N3CCNCC3)cc21 | i | 5 | i | -3 | 14* | i | 39* | -42*
C#CCOCCOCCOCCNc1nc(N2CCN(C(=O)Cn3cc(CC(C)O)nn3)CC2)nc(N2CCN(C(=O)[C@H](CCCCN)n3cc(CC(C)O)nn3)CC2)n1 (some centres undefined) | / | / | i | 6 | / | / | / | /
COc1ccc(C(CCNC(C)c2ccccc2)c2ccc(F)cc2)cc1 (centres undefined) | i | 0 | i | 4 | i | i | 44* | i
O=C(CSc1nc2ccccc2c(=O)n1-c1ccccc1)N/N=C/C=C/c1ccccc1[N+](=O)[O-] | i | 15 | i | -6 | i | i | / | /
CCOc1cc2[nH]c(=S)n(C3CC3)c(=O)c2cc1OCC | i | 2 | i | -4 | i | i | / | /
CCN1CCN(CCCNC(=O)CS(=O)(=O)Cc2nc(-c3cccc(OC)c3)oc2C)CC1 | i | 15 | i | 1 | i | i | / | /
CN1C(=O)c2c(sc3c2CC(C)(C)SC3)N2CCN=C12 | i | 2 | i | -2 | 15* | i | 60* | -55*
CN(Cc1ccc(F)cc1)C(=O)c1sccc1-c1ccccc1 | i | / | i | 9 | 6.7* | i | 37* | i
CCc1nc(SCC(=O)N2CCOCC2)c2c(=O)n(C)c(=O)n(C)c2n1 | i | 2 | i | 7 | i | i | / | /
CCCCNC(=S)Nc1ccc(Cl)cc1 | i | -4 | i | 1 | i | i | / | /
CCOC(=O)c1ccc2c(c1)n(CCCS(=O)(=O)[O-])c(/C=C/c1ccc(Cl)cc1)[n+]2CC | i | 2 | i | -2 | 11* | i | 71* | -86*
CCCCN(C(=O)Cc1ccc(S(=O)(=O)N2CCOCC2)s1)c1c(N)n(CCCC)c(=O)[nH]c1=O | i | 0 | i | -3 | i | i | / | /
O=C(CCCN1CCOCC1)c1ccc2c(c1)OCCO2 | i | -1 | i | 2 | i | i | / | /
Cc1ccc(-c2cn(-c3ccccc3)c3[n+]2CCCS3)cc1 | i | 1 | i | 4 | 6.6*! | i | 50* | -23*
SMILES | ANO1 block | IDE cell inh | TMEM16A act | IDE cell activ | CHT allo act | CHT block | CHT activ conf | HEK293 MP dye
CN(C1CCCCC1)S(=O)(=O)c1ccc2c(c1)c(=O)c(C(=O)NCCN1CCCC1)cn2C | i | 0 | i | 5 | i | i | 40* | -37*
CCc1ccc(-c2csc3[n+]2CCN3C(C)=O)cc1 | i | 2 | i | -14 | i | i | 41* | i
O=c1c2ccccc2oc2cc(-c3ccc(CN4CCOCC4)cc3)ccc12 | / | 4 | i | -14 | / | / | / | /
O=C(NC1CCCCC1)C(c1cccs1)N(Cc1cccs1)C(=O)c1cccs1 (centres undefined) | i | 3 | i | 4 | 9.2* | i | 30* | i
COc1ccc(-c2c[n+]3c(n2-c2ccc(C)cc2)CCCCC3)cc1 | 25* | 2 | i | 2 | 12* | i | 13* | i
Cc1c(CCOC(=O)c2cc([N+](=O)[O-])cc([N+](=O)[O-])c2)sc[n+]1CC(=O)c1ccccc1 | i | -1 | i | 0 | i | i | 32* | i
O=C(NCc1ccco1)c1ccc2c(c1)S(=O)(=O)c1ccccc1C2=O | i | 1 | i | 0 | 8.6* | i | 30* | i
O=[N+]([O-])c1ccc(CSc2nnc(Cc3ccccc3)n2-c2ccc(F)cc2)cc1 | i | -1 | i | 4 | i | i | 21* | i
CCN1CCN(c2c(Cl)cccc2NC(=O)c2ccc3nsnc3c2)CC1 | i | 2 | i | 6 | i | i | / | /
O=C(CCc1nc2ccccc2n1-c1ccccc1)NCCO | i | 6 | i | 0 | i | i | / | /
Cc1ccc(C)c(S(=O)(=O)Nc2ccc(-n3cnnn3)cc2)c1 | / | 4 | i | 2 | / | / | / | /
COc1ccc(-c2cc(CCC(=O)N3CCN(c4cc(C)ccc4C)CC3)[nH]n2)cc1 | / | / | / | 0 | / | / | / | /
Cc1ccc(C)n1NC(=O)c1cccs1 | i | 3 | i | -2 | i | i | / | /

Screens (PubChem BioAssay)
